Results from PMC5540273 (PLoS ONE, 2017).

Columns and labels:
Details in all cases: concentration: 1 μM, replicates: in singlicate; n = 1
PRKCD = tested on: PRKCD
PRKCE = tested on: PRKCE
PRKCH = tested on: PRKCH
PRKCI = tested on: PRKCI
PRKCQ = tested on: PRKCQ
PRKD1 = tested on: PRKD1
PRKD2 = tested on: PRKD2
PRKD3 = tested on: PRKD3
PRKG1 = tested on: PRKG1
PRKG2 = tested on: PRKG2
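Note: KINOMEscan kinase panel screen.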

SMILES | %Inh (PRKCD) | %Inh (PRKCE) | %Inh (PRKCH) | %Inh (PRKCI) | %Inh (PRKCQ) | %Inh (PRKD1) | %Inh (PRKD2) | %Inh (PRKD3) | %Inh (PRKG1) | %Inh (PRKG2)
CCC(CC)(CC)n1cnc2c(N)ncnc21 [SKF-97620] | 8% | 47% | 20% | 16% | 0% | 0% | 8% | 0% | 14% | 3%
COc1cc2c(Nc3cccc(NC(=O)c4ccccc4)c3)ncnc2cc1OCCCN1CCOCC1 [GSK223810] | 18% | 13% | 10% | 8% | 22% | 2% | 4% | 5% | 8% | 0%
Nc1nc(-c2cccnc2)c(-c2ccnc3ccccc23)s1 [GW684083] | 0% | 0% | 31% | 21% | 4% | 24% | 34% | 0% | 0% | 0%
CCCc1ccc(S(=O)(=O)NC2CCN(c3ccnc(Nc4ccc(OC)cc4)n3)C2)cc1 (centres unmarked) [GSK1379737] | 0% | 9% | 0% | 11% | 0% | 0% | 3% | 9% | 0% | 0%
Fc1ccc(Nc2nccc(-c3c(-c4ccc(Cl)cc4)nn4ncccc34)n2)cc1F [GW829058] | 0% | 18% | 0% | 22% | 0% | 0% | 0% | 9% | 3% | 17%
